Among the data in PubChem BioAssay are composite z-score and composite Z-score values, retold here.

For assay [1], the target named is Albumin (Bos taurus) (UniProt P02769). Description: bovine serum albumin binders on microarray, profiling panel, artefact control for SMM control protein annotation, biochemical, small-molecule microarray, Alexa647 label, 635/667 nm fluorescence (AID 1118).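 Further: score merges 667 nm emission intensity and signal-to-noise per printed compound spot.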 The note with it: BSA-A647 binding, fluorescence 635 nm, higher = more signal.
Albumin (Bos taurus), sequence (P02769 whole entry, looked up): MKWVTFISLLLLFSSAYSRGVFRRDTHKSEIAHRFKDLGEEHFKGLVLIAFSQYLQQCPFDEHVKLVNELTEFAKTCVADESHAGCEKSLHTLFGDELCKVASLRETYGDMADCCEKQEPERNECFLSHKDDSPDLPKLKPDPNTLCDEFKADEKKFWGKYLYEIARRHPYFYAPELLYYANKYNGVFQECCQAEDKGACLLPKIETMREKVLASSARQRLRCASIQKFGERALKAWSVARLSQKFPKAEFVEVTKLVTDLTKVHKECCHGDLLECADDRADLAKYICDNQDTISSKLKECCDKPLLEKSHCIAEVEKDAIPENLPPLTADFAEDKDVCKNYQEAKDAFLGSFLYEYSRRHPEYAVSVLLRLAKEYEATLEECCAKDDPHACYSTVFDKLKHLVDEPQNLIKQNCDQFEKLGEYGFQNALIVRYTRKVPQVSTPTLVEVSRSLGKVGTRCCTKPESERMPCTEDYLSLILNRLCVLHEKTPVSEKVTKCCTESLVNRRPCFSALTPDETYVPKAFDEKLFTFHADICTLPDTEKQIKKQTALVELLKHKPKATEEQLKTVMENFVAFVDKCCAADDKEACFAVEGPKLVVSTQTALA
Assay [2] can be described thus: small-molecule microarray binders of probe aXIP, primary screen, biochemical, NeuroSMM set, 635/667 nm fluorescence (AID 1119).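 Further: probe is the protein aXip251-270 applied at 1 µg/mL to compound-printed slides; binding of probe to printed compounds measured as 667 nm fluorescence plus signal to noise.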 The note with it: higher = more signal, called active from +8 up or from −8 down.
Assay [3] in a line: small-molecule binders of probe aNOTCH3, primary screen, biochemical, small-molecule microarray, 635/667 nm fluorescence (AID 1120).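 Further: probe is a biotin-tagged antibody raised against NOTCH3 rather than NOTCH3 protein; score merges spot fluorescence near 667 nm with spot signal to noise.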 To be noted: higher = more signal.
Assay [4] can be described thus: small-molecule binders of probe aNOTCH2, primary screen, biochemical, small-molecule microarray, 635/667 nm fluorescence (AID 1121).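 Further: score merges feature fluorescence read at 667 nm with its signal to noise.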 To be noted: higher = more signal.
Assay [5] deals with Carbonic anhydrase 2 (Homo sapiens) (UniProt P00918). Description: CAII small-molecule binders, profiling panel, biochemical, small-molecule microarray, Alexa647-labelled CAII (AID 1122). To be noted: CAII-A647 binding fluorescence, higher = more signal.
Assay [6] in a line: COS7 lysate on small-molecule microarray, probe aHis, 635 nm (AID 1123).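 Further: z-score combines 667nm fluorescence intensity with signal-to-noise per printed compound spot.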 The note with it: COS7 cell lysate, fluorescence, higher = more signal.
A short description of assay [7]: compound binding in COS7 lysate, probe aLAP1, primary screen, cell lysate, small-molecule microarray (AID 1124).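 Further: lysate comes from COS7 cells expressing LAP1 and is applied at 0.3 µg/mL; score merges spot fluorescence near 667 nm with signal-to-noise over triplicate slides.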 The note with it: probe aLAP1, fluorescence, higher = more signal.
The test system of assay [8] is Sam68 (KHDRBS1). Description: Sam68 small-molecule binders, primary screen, biochemical, small-molecule microarray, 635 nm fluorescence (AID 1125).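 Further: score merges 667 nm channel intensity with signal to noise over triplicate slides.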 The note with it: small-molecule microarray binding, higher = more signal.
For assay [9], the system named is Chordin-like protein 2 (CHRDL2). Description: CHRDL2 small-molecule binders, primary screen, biochemical, small-molecule microarray, 635 nm fluorescence (AID 1126).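 Further: printed compound slides probed with Chrdl2 protein at 4 µg/mL for 1 h at 4 C; score merges 667 nm emission intensity with signal to noise over three replicate slides.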 The note with it: small-molecule microarray binding, fluorescence 635 nm; higher = more signal.
Assay [10] concerns the target Concanavalin-A (Canavalia ensiformis) (UniProt P02866). Description: ConA small-molecule binders, primary screen, artefact control for SMM control protein annotation, biochemical, small-molecule microarray, Alexa647 label, 635 nm (AID 1127).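 Further: z combines 667 nm emission intensity with signal-to-noise across three replicate slides.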 To be noted: ConA-A647 binding fluorescence, higher = more signal.

The structures appear in SMILES notation. Calls of active or inactive are those of the source.

Concanavalin-A (Canavalia ensiformis), sequence (P02866 whole entry, looked up): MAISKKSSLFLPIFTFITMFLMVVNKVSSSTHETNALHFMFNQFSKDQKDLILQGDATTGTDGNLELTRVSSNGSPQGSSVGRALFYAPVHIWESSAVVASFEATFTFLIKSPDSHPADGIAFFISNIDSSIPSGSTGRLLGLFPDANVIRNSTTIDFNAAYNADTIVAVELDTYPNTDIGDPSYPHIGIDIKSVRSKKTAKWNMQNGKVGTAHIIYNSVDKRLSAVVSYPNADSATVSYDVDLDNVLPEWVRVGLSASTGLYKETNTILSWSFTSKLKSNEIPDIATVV

For the molecule `C=C(CCCC)/C(=C/C[C@H](OC(=O)c1ccncc1)c1cccc(OCCO)c1)c1cnc2ccccc2c1`, the composite z-score in [1] was 0.677; in assay [3] it was 0.211; in assay [4] it was -0.0649; in assay [5], 0.861; in assay [6], 1.17; in assay [7], 0.423. For the same molecule, the composite z-score came to 1.26 in assay [8], 0.51 in assay [9] and 0.831 in assay [10]. Also, in [2], the composite Z-score is -0.12 (inactive).
With `COCCOC(=O)N1C(=O)[C@@]2(c3ccccc31)[C@H](C(=O)N1CCN(c3ncccn3)CC1)[C@H]1C(=O)O[C@H](c3ccccc3)[C@H](c3ccccc3)N1[C@@H]2c1ccccc1OCCO`, the composite z-score in assay [1] was -0.448; in assay [3], 0.102; in assay [4], -0.118; in assay [5], 0.506; in [6], 1.19; in [7], 1.37. The composite z-score in assay [8] is 1.28; in [9], 0.761; in [10] it was 1.05. Moreover, the composite Z-score in assay [2] is 0.196 (inactive).
As to `C=CC[C@@]12N=C(c3ccc(OCCCO)cc3)O[C@@H]1c1ccccc1N(CCC)C2=O`, the composite z-score in assay [1] is 0.727; in assay [3], 0.0968; in assay [4], -0.0617; in assay [5], 0.326; in [6], 2.73; in assay [7], -0.227. Moreover, the composite z-score in [8] came out at 1.29; in assay [9] it was 1.24; in [10] it was 1.06. In [2], the composite Z-score is 0.414 (inactive).
As for `C=CC1c2cc(O)c(OC)cc2CCN1C` (stereo not given), the composite z-score in assay [1] was 0.582; in assay [3], -0.136; in assay [4], -0.126; in assay [5], 0.886; in assay [6] it was -0.0207; in [7] it was 0.0879. The results for the composite z-score in assay [8], in assay [9] and in [10] were -0.589, -0.644 and -1.24, respectively. Further, the composite Z-score in assay [2] was 0.694 (inactive).
On to `O=C1N(Cc2ccccc2)c2ccccc2C[C@@]12COC(c1ccc(OCCCO)cc1)=N2`, for which the composite z-score in [1] was 0.809; in assay [3], 0.251; in assay [4] it was -0.0595; in assay [5], 0.471; in assay [6], 2.51; in assay [7], 0.756. Also, the composite z-score in assay [8] was 1.15; in assay [9] it was -0.366; in assay [10] it was 0.582. Moreover, in [2], the composite Z-score was -0.267 (inactive).
Consider `CC(C)=CCCC(C)=CC(O)C1C=CC2C(=O)NC(=O)C2N1Nc1ccc(Cl)cc1Cl` (stereo not given), for which the composite z-score in assay [1] was 0.909; in assay [3], 0.0952; in assay [4], -0.0464; in assay [5], 0.596; in [6] it was 1.49; in assay [7], 1.36. The figures for the composite z-score in assay [8], in [9] and in [10] were 0.623, 0.307 and 0.623, respectively. For the same molecule, in [2], the composite Z-score was -0.0883 (inactive).
Take `COc1ccc([Si](C)(C)[C@H]2[C@H](CC(=O)N3CCC[C@H]3CO)O[C@@]3(C(=O)N(Cc4ccc(N5CCCCC5=O)cc4)c4ccccc43)[C@@H]2C)cc1`: the composite z-score in assay [1] was 0.664; in assay [3], 0.212; in [4], -0.108; in assay [5] it was 0.292; in assay [6], 1.27; in assay [7], 0.0516. Further, the composite z-score in [8] was 1.3; in assay [9], 0.824; in [10], 1.18. The composite Z-score in [2] was -0.765 (inactive).
For the molecule `COC(=O)[C@@]1(Cc2ccccc2)[C@H]2c3cc(C(=O)N(C)C)n(Cc4ccc(S(C)(=O)=O)cc4)c3C[C@H]2CN1C(=O)c1ccccc1`, the composite z-score stood at 1.13 in [1]; 0.364 in assay [3]; 0.199 in assay [4]; 0.647 in [5]; 2.9 in assay [6]; 0.722 in [7]. Further, the composite z-score was 0.296 in [8], -0.755 in assay [9] and 1.08 in [10]. Besides, the composite Z-score in assay [2] is -0.368 (inactive).
On to `C=C(CCCC)C(=O)CC[C@@H](OC(=O)c1ccccc1-c1ccccc1C(=O)O)c1ccccc1OCCO`, for which the composite z-score is 0.269 in assay [1]; -0.207 in assay [3]; -0.14 in [4]; 0.626 in [5]; -0.467 in assay [6]; 0.712 in assay [7]. Also, the composite z-score amounted to 0.523 in assay [8], 0.492 in assay [9] and 1.05 in assay [10]. Further, the composite Z-score in assay [2] was -0.136 (inactive).
Take `CC1CC/C=C\[C@H]2OC34C=CCN(c5ccc(Cl)cc5)C(=O)[C@H]3N(CCCCCCO)C(=O)[C@]4(C)C2C(=O)O1` (stereo not given in full): the composite z-score was -0.685 in assay [1]; -0.314 in assay [3]; 0.309 in assay [4]; 0.3 in assay [5]; 0.383 in [6]; -0.17 in [7]. Besides, the composite z-score in assay [8] was -0.552; in [9], -0.742; in assay [10], -0.241. The composite Z-score in [2] was 0.0185 (inactive).
As for `O=C(NCC(O)CO)[C@@]1(CCS(=O)(=O)c2ccccc2)N=C(c2ccc(OCCCO)cc2)O[C@H]1c1ccccc1` (stereo not given in full), the composite z-score in assay [1] worked out at 0.905; in assay [3], 0.177; in assay [4], 0.137; in assay [5] it was 0.555; in assay [6], 3.17; in [7], 1.11. Besides, the values for the composite z-score in [8], in assay [9] and in assay [10] were 1.22, 0.106 and 0.0968, respectively. In addition, the composite Z-score in [2] is 1.06 (inactive).
For `CCCC[C@H]1C[C@@H]1[C@@H]1N(C(C)=O)[C@H](c2cccc(OC)c2)CC12CC2`, the composite z-score stood at 0.219 in [1]; 0.0026 in assay [3]; 0.0112 in assay [4]; 0.202 in assay [5]; 0.808 in assay [6]; 0.603 in [7]. Also, the composite z-score in assay [8] was -0.658; in assay [9], -1; in assay [10] it was -0.745. The composite Z-score in assay [2] is 0.797 (inactive).
Turning to `C=CC[C@]1(C(=O)NCC(O)CO)COC(c2ccc(OCCCO)cc2)=N1` (stereo not given in full), the composite z-score in [1] was -0.506; in assay [3], 0.0897; in assay [4], -0.0209; in assay [5] it was 0.674; in [6], 1.56; in assay [7], 0.553. For the same molecule, the composite z-score is -0.174 in assay [8], -0.582 in assay [9] and -1.45 in assay [10]. For the same molecule, the composite Z-score in assay [2] is -0.181 (inactive).
As to `C=CCN1Cc2ccccc2[C@H]2OC(c3ccc(OCCCO)cc3)=N[C@@]2(CCS(=O)(=O)c2ccccc2)C1=O`, the composite z-score in assay [1] was 0.465; in [3] it was 0.0562; in [4] it was -0.0135; in [5] it was 0.614; in [6], 3.07; in assay [7], 0.333. Besides, the composite z-score in assay [8] was determined as 1.31; in assay [9], 0.843; in assay [10], 1.16. In addition, in [2], the composite Z-score was 1.79 (inactive).
Regarding `O=C1NC(=O)C2C1C=CC(C(O)c1ccc(B(O)O)cc1)N2Nc1ccc(Cl)cc1Cl` (stereo not given), the composite z-score in [1] was 0.0179; in assay [3], 0.0864; in assay [4], 0.119; in [5], 0.753; in assay [6] it was 0.546; in [7], -0.11. The composite z-score in assay [8] is -0.597; in assay [9], 0.0005; in [10], 0.423. The composite Z-score in assay [2] was 0.168 (inactive).
For the molecule `COCCCNC(=O)[C@@]1(CCS(=O)(=O)c2ccccc2)COC(c2ccc(OCCCO)cc2)=N1`, the composite z-score in assay [1] amounted to 0.595; in [3], 0.567; in assay [4], 0.0551; in assay [5] it was 0.919; in assay [6], 3.36; in assay [7], 0.706. For the same molecule, the composite z-score in assay [8] is 1.14; in [9], -0.804; in [10], 0.945. Moreover, the composite Z-score in assay [2] is 0.197 (inactive).
